# Source: PubChem BioAssay (Tox21)
# Values without a mark were called inactive. Inconclusive results are not listed. A call without a number means that no potency is given here. Active and inactive are the calls of the source. Unless noted, calls follow the shape of the full dose curve.
# What was measured:
# [1] = Nuclear factor erythroid 2-related factor 2/antioxidant responsive element (Nrf2/ARE) small molecule agonists: qHTS cell viability counter screen in human keratinocytes (AID 1919968; active = well fitted curve in the direction sought with a large enough effect in the repeat runs; an effect the other way counts as inactive or inconclusive; also: nearly all actives have a fitted effect of over 55% in size)
# Method in brief: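 KeratinoSens HaCaT cells, 1,500/well, preincubated 5 h, then exposed to compounds in DMSO for 23 h at 37 C/5% CO2. Viability read as CellTiter-Fluor fluorescence after 1 h, in the same wells as the ARE-luciferase read.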
# [2] = Nuclear factor erythroid 2-related factor 2/antioxidant responsive element (Nrf2/ARE) small molecule agonists: luciferase reporter gene qHTS assay in human keratinocytes (AID 1919969); also: nearly all actives have a fitted effect of over 35% in size
# [3] = molecular target: Gonadotropin-releasing hormone receptor (Homo sapiens) (UniProt P30968); assay: Human gonadotropin-releasing hormone receptor (GnRHR) small molecule agonists, calcium flux assay in GnRHR-HEK293 cells (AID 1920063); also: nearly all actives have a fitted effect of over 35% in size
# Method in brief: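 HEK293 cells stably expressing human GnRHR were dye-loaded for 1 h at 37 C. Compound was added in agonist mode and fluorescence (Ex/Em 480/540) recorded kinetically for 3 min. Fifteen concentrations, triplicates.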
# [4] = molecular target: KiSS-1 receptor (Homo sapiens) (UniProt Q969F8); assay: Human kisspeptin (KISS1R) small molecule agonists, calcium flux assay in KISS1R-HEK293 cells (AID 1920064; active = well fitted curve in the direction sought with a large enough effect in the repeat runs; an effect the other way counts as inactive or inconclusive)
# Method in brief: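 HEK293 cells stably expressing human KISS1R were loaded with calcium dye for 1 h at 37 C, then given compound; fluorescence (Ex/Em 480/540) was read kinetically for 3 min. Fifteen concentrations, triplicate.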
# [5] = G protein-coupled receptor (GPCR) small molecule agonists, calcium flux assay: HEK293 wild type cell line counter screen (AID 1920065)
# Method in brief: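 Wild-type HEK293 cells plated 18 h, loaded with calcium dye 1 h at 37 C, then compounds added in agonist mode (ATP as positive control). Kinetic fluorescence Ex/Em 480/540 recorded 3 min at 1 sec intervals; 15 concentrations, triplicate.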
# [6] = p53 small molecule agonists, cell-based qHTS assay with human liver microsomes: qHTS cell viability counter screen (AID 1963579); also: nearly all actives have a fitted effect of over 45% in size
# Method in brief: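 Metabolically activated exposure: compounds, human liver microsomes and NADPH (0.5 mg/mL final apiece) were added to p53RE-bla cells seeded 5 h earlier, left 16 h at 37 C, and then assessed for viability by CellTiter-Glo luminescence.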
# [7] = p53 small molecule agonists, cell-based qHTS assay with rat liver microsomes: qHTS cell viability counter screen (AID 1963580); also: nearly all actives have a fitted effect of over 45% in size
# Method in brief: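 Viability is assessed in parallel with the p53 reporter read: HCT-116 p53RE-bla cells receive compounds plus rat microsomes and NADPH (0.5 mg/mL final apiece), incubate 16 h at 37 C, and then CellTiter-Glo luminescence is recorded.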
# [8] = p53 small molecule agonists, cell-based qHTS assay: qHTS cell viability counter screen (AID 1963581); also: nearly all actives have a fitted effect of over 45% in size
# Method in brief: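 p53RE-bla HCT-116 cells, compounds added 5 h after plating and incubated 16 h at 37 C. Cytotoxicity measured in the same wells as intracellular ATP by CellTiter-Glo luminescence after 30 min at room temperature.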
# [9] = molecular target: 5-hydroxytryptamine receptor 2A (Homo sapiens) (UniProt P28223); assay: 5-hydroxytryptamine receptor 2A (HTR2A) small molecule antagonists, cell-based qHTS assay (AID 1963586); also: nearly all actives have a fitted effect of over 45% in size
# Method in brief: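 Antagonist-mode intracellular calcium assay: DOI (4 nM) added after 5 min compound pre-incubation at room temperature to dye-loaded HTR2A-CHO cells. Fluorescence followed for 3 min, sampled every second.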
# [10] = molecular target: 5-hydroxytryptamine receptor 2A (Homo sapiens) (UniProt P28223); assay: 5-hydroxytryptamine receptor 2A (HTR2A) small molecule agonists, cell-based qHTS assay (AID 1963587); also: nearly all actives have a fitted effect of over 30% in size
# Method in brief: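 CHO cells stably expressing human HTR2A, plated 18 h, loaded with calcium dye 1 h at 37 C. Agonist mode: compounds added and intracellular calcium fluorescence recorded kinetically for 2 min at 1 sec intervals.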
# [11] = molecular target: Muscarinic acetylcholine receptor M1 (Homo sapiens) (UniProt P11229); assay: Cholinergic receptor muscarinic 1 (CHRM1) small molecule antagonists, cell-based qHTS assay (AID 1963588); also: nearly all actives have a fitted effect of over 40% in size; also: potency is read from the fitted curve at half-maximal effect
# Method in brief: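 CHRM1-CHO calcium-flux assay, antagonist mode. Cells were seeded 18 h, dye-loaded 1 h at 37 C and given compound for 5 min at RT, then acetylcholine was added at 50nM. FDSS fluorescence was read 3 min; 15 concentrations, three runs.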
# [12] = molecular target: Muscarinic acetylcholine receptor M1 (Homo sapiens) (UniProt P11229); assay: Cholinergic receptor muscarinic 1 (CHRM1) small molecule agonists, cell-based qHTS assay (AID 1963589); also: nearly all actives have a fitted effect of over 35% in size
# Method in brief: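 CHO cells stably expressing human CHRM1 were loaded with calcium dye for 1 h at 37 C, then compound was added in agonist mode. Intracellular calcium fluorescence was followed kinetically at 1 s intervals. Fifteen concentrations were tested in three independent runs.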
# [13] = cAMP Responsive Elements (CRE) small molecule agonists, cell-based qHTS assay (AID 1963590)
# Method in brief: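 CRE-bla HEK 293T cells, 2,000/well in DMEM with 10% dialyzed FBS and 25 mM HEPES, pre-incubated 18 h at 37 C, then exposed to compound 3 h at 37 C. Beta-lactamase reporter read with LiveBLAzer B/G FRET substrate after 2 h at room temperature.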
# [14] = molecular target: Beta-2 adrenergic receptor (Homo sapiens) (UniProt P07550); assay: Adrenergic beta2 receptor (ADRB2) small molecule antagonists, cell-based qHTS assay (AID 1963592); also: series mostly up to about 92 µM; nearly all actives have a fitted effect of over 50% in size
# Method in brief: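 Cells (CHO, stable ADRB2 overexpression) incubated 18-20hr at 37C; compounds added from DMSO; agonist mix (1nM isoproterenol, 100uM IBMX, 25uM Ro-20-1724) added; 0.5hr RT; d2-cAMP and anti-cAMP-cryptate added; 1hr RT; 665/615 nm read.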
# [15] = molecular target: Beta-2 adrenergic receptor (Homo sapiens) (UniProt P07550); assay: Adrenergic beta2 receptor (ADRB2) small molecule agonists, cell-based qHTS assay (AID 1963593);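 also: CHO cells stably overexpressing human ADRB2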
# Method in brief: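 CHO cells stably over-expressing ADRB2 were plated overnight at 37C, then dosed with compounds plus a stimulation mix containing 100uM IBMX and 25uM Ro-20-1724 for 0.5hr at room temperature. cAMP was measured by HTRF competition, 1hr.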
# [16] = molecular target: D(2) dopamine receptor (Homo sapiens) (UniProt P14416); assay: Dopamine D2 receptor (DRD2) small molecule agonists, cell-based qHTS assay (AID 1963594); also: nearly all actives have a fitted effect of over 35% in size
# Method in brief: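 HEK293 cells stably expressing human DRD2, pre-treated with PDE inhibitor Ro20-1724 (0.1 mM final) and compound 10 min at room temperature, then stimulated with NKH477 (200nM […]) for 30 min. cAMP read by HTRF (665/620 nm).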
# [17] = molecular target: D(2) dopamine receptor (Homo sapiens) (UniProt P14416); assay: Dopamine D2 receptor (DRD2) small molecule antagonists, cell-based qHTS assay (AID 1963595; active = well fitted inhibition curve with a large enough effect in the signal ratio in the repeat runs, with a control signal flat; the % refers to the signal ratio)
# Method in brief: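 Antagonist mode in DRD2-HEK293 cells: after compound addition with 0.1 mM Ro20-1724, cells received quinpirole (12 nM) and NKH477 (200 nM) for 30 min at room temperature; HTRF cAMP read after 1 h detection.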
# [18] = cAMP Responsive Elements (CRE) small molecule antagonists, cell-based qHTS assay (AID 1963591; active = well fitted inhibition curve with a large enough effect in the signal ratio in the repeat runs, not every such curve was filed as active; the % refers to the signal ratio)
# Method in brief: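 CRE-bla HEK293T cells plated 18 h, then given compound plus NKH477 at 0.25 uM final for 3 h at 37C. Beta-lactamase reporter read with LiveBLAzer B/G FRET substrate after 2 h at room temperature.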
# Muscarinic acetylcholine receptor M1 (Homo sapiens), sequence (P11229 whole entry, looked up): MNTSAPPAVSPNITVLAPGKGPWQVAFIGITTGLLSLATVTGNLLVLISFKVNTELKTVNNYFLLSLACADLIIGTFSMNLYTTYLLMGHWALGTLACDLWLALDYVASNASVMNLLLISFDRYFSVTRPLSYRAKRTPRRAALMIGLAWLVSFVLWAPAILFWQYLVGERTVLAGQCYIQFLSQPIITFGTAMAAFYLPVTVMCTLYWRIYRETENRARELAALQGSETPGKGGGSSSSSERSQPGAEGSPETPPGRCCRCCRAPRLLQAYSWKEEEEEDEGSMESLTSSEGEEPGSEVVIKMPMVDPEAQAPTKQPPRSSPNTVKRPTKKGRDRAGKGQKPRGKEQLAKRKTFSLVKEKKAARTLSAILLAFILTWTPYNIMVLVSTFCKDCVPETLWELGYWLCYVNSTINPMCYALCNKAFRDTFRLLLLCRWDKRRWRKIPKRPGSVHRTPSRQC
# Gonadotropin-releasing hormone receptor (Homo sapiens), sequence (P30968 whole entry, looked up): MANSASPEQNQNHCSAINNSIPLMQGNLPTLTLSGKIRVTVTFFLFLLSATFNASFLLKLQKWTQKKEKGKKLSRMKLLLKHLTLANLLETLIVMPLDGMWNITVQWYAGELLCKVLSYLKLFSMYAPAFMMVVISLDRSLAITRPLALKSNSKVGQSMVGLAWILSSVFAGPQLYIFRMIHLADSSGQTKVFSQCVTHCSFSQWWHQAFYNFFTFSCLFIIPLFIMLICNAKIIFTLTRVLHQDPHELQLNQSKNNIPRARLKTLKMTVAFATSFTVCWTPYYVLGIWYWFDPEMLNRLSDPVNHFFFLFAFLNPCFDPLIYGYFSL
# Beta-2 adrenergic receptor (Homo sapiens), sequence (P07550 whole entry, looked up): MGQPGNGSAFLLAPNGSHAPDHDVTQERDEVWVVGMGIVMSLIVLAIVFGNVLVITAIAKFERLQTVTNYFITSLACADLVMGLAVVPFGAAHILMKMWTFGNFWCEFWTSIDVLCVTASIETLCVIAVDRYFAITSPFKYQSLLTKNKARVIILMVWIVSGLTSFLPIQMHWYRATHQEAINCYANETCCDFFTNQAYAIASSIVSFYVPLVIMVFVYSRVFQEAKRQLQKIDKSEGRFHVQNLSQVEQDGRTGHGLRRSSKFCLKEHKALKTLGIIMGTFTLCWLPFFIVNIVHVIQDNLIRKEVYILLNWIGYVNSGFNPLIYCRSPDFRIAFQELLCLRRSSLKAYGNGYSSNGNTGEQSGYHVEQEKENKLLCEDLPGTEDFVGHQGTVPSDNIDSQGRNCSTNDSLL
# KiSS-1 receptor (Homo sapiens), sequence (Q969F8 whole entry, looked up): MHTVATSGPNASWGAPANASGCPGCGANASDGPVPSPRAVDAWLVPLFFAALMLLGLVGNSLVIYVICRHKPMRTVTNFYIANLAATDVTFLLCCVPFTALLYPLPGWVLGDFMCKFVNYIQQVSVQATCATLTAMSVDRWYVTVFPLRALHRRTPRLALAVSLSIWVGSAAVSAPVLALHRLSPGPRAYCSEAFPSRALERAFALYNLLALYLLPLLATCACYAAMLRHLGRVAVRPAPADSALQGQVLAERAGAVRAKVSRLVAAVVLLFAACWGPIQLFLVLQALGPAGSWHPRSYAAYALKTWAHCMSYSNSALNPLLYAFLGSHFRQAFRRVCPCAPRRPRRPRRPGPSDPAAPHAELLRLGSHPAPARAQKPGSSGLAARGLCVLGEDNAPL
# D(2) dopamine receptor (Homo sapiens), sequence (P14416 whole entry, looked up): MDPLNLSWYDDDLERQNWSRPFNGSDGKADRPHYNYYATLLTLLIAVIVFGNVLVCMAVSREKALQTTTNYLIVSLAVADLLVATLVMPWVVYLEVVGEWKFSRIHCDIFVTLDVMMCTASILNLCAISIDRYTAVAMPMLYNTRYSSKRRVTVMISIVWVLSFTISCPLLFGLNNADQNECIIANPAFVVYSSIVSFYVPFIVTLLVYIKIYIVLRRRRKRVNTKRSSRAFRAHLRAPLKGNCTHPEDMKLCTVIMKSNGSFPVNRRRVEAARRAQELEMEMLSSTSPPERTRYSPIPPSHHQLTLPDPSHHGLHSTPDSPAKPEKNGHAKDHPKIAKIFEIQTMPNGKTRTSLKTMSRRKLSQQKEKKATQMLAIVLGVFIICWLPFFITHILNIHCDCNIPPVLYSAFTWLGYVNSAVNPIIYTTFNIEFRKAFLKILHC
# 5-hydroxytryptamine receptor 2A (Homo sapiens), sequence (P28223 whole entry, looked up): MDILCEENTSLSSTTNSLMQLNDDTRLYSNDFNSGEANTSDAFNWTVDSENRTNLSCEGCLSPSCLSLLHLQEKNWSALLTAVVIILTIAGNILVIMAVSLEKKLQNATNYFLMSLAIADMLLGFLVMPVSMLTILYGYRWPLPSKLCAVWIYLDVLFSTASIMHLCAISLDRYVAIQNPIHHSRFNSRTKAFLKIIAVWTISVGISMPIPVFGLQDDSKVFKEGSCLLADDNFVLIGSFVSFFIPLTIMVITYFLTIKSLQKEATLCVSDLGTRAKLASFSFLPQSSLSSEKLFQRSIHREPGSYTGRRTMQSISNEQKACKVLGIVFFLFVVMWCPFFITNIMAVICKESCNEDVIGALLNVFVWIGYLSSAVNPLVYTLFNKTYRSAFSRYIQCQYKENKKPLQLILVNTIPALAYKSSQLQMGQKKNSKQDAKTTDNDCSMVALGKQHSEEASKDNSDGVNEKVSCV
SMILES,Potency [1],Potency [2],Potency [3],Potency [4],Potency [5],Potency [6],Potency [7],Potency [8],Potency [9],Potency [10],Potency [11],Potency [12],Potency [13],Potency [14],Potency [15],Potency [16],Potency [17],Potency [18]
O=C1CCC(=O)N1Cl,inactive,inactive,inactive,inactive,inactive,inactive,inactive,inactive,inactive,inactive,inactive,inactive,inactive,inactive,inactive,inactive,inactive,
CCCCCCC#CC(=O)OC,inactive,inactive,inactive,inactive,inactive,inactive,inactive,inactive,inactive,inactive,inactive,inactive,,inactive,,inactive,inactive,inactive
COc1cc(C)cc(O)c1,inactive,inactive,inactive,inactive,inactive,inactive,inactive,inactive,inactive,inactive,inactive,inactive,inactive,inactive,inactive,,inactive,
COc1cc(Cl)c(OC)cc1N,inactive,inactive,inactive,inactive,inactive,inactive,inactive,inactive,inactive,inactive,inactive,inactive,inactive,,,inactive,inactive,
CCN(CCC#N)c1ccccc1,inactive,inactive,inactive,inactive,inactive,inactive,inactive,inactive,inactive,inactive,inactive,,inactive,inactive,inactive,inactive,inactive,inactive
C=C(C)C(=O)OCC,inactive,inactive,inactive,inactive,inactive,inactive,inactive,inactive,inactive,inactive,,inactive,inactive,inactive,,inactive,inactive,inactive
CC(=O)N(CC(O)CO)c1c(I)c(C(=O)NCCO)c(I)c(C(=O)NCC(O)CO)c1I (stereo not drawn),inactive,inactive,inactive,inactive,inactive,inactive,inactive,inactive,inactive,inactive,inactive,,inactive,inactive,inactive,inactive,inactive,inactive
CCN1C=CN(C)C1C (stereo not drawn),inactive,inactive,inactive,inactive,inactive,inactive,inactive,inactive,inactive,inactive,inactive,,inactive,inactive,,inactive,,inactive
CC[N+](CC)(CC)CCOC(=O)C(C1CCCC1)C1CCCC1,inactive,inactive,inactive,inactive,inactive,inactive,inactive,inactive,inactive,inactive,1.6 nM (active),inactive,,inactive,inactive,inactive,inactive,
O=C1c2cccc3c2[C@H](CCC3)CN1[C@@H]1CN2CCC1CC2,inactive,inactive,inactive,inactive,inactive,inactive,inactive,inactive,inactive,inactive,,inactive,inactive,inactive,,,,inactive
OC(C#CCN1CCCC1)(c1ccccc1)c1ccccc1,inactive,inactive,inactive,inactive,inactive,inactive,inactive,inactive,inactive,inactive,6.5 nM (active),,inactive,inactive,,inactive,,inactive
CNC1CCCN(c2c(F)cc3c(=O)c(C(=O)O)cn(C4CC4)c3c2OC)C1 (stereo not drawn),inactive,inactive,inactive,inactive,inactive,inactive,inactive,inactive,inactive,inactive,inactive,,inactive,inactive,,,inactive,inactive
O=C(Cl)c1c(Cl)cccc1Cl,inactive,inactive,inactive,inactive,inactive,inactive,inactive,inactive,inactive,inactive,inactive,,inactive,inactive,inactive,inactive,inactive,
NC(=O)c1ccccc1,inactive,inactive,inactive,inactive,inactive,inactive,inactive,inactive,inactive,inactive,inactive,,inactive,inactive,inactive,inactive,inactive,inactive
C=Cc1ccc(C(C)(C)C)cc1,inactive,inactive,inactive,inactive,inactive,inactive,inactive,inactive,inactive,inactive,,inactive,inactive,inactive,inactive,inactive,,inactive
